Activity calls are given as the source filed them.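 The calls were made as follows, unless noted: active = visually confirmed hit in the image check and inhibition above 20%; inconclusive = visually confirmed hit but inhibition not above 20%; inactive = no visual hit in the image check.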
Key:
[1] = inhibitors of TNFa-induced NFkB p65 translocation, primary screen, imaging, HUVEC, MLSMR starter and 10KST1 sets (AID 438;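 active = inhibition above 20% together with a positive visual image hit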;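 also: compound added about 3h40 before a 20 min TNFalpha stimulation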;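 as to inhibition: signal is the nuclear over cytoplasmic p65 intensity ratio per well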); settings: HUVEC TNFa-induced p65 nuclear translocation; cell count: measured here: nuclei count (cytotoxicity indicator), at 2.08 µM; inhibition: at 2 µM, stronger effect = higher value, 0% TNFa-plus-vehicle, 100% no-TNFa wells
[2] = reduction of polyQ htt aggregates in cells – imaging, exon1htt(103Q)mCFP cells, high-content imaging, primary screen (AID 483;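 active = visual image review flags a hit and inhibition of aggregation exceeds 20%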;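 also: compound exposure lasted 3 days before fixation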;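 as to nuclei count: percent of the per-plate median nuclei count of sample wells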); settings: exon1htt(103Q)mCFP cell line, aggregate imaging, at 2 µM; inhibition of aggregation: stronger effect = higher value; nuclei count: measured here: cell count, toxicity
[3] = endothelial E-selectin expression blockers – imaging, HUVEC, immunofluorescence, MLSMR starter and 10KST1 sets, primary screen (AID 487); settings: HUVEC TNFalpha-induced E-selectin immunofluorescence imaging, at 2 µM; inhibition: stronger effect = higher value; nuclei count: measured here: cell number, toxicity;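 as to inhibition: signal is fraction of cell area covered by stained E-selectin grains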;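 as to nuclei count: 100% = median nuclei count of all wells on the same plate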
[4] = target: Voltage-gated potassium channel subunit beta-2 (Rattus norvegicus) (UniProt P62483); test: inhibitors of rat Kvbeta2 reductase activity – biochemical, NADPH fluorescence, primary screen (AID 622;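 active = fluorescence slope higher than the sample average by over 3 SD, cut at about -0.22 in these data, passing the limit was not always enough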;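 also: slope of raw intensity against log time taken from 70 to 1610 s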); settings: recombinant KvBeta, 4-cyanobenzaldehyde reduction, at 10 µM, stronger effect = higher value
[5] = target: Voltage-gated potassium channel subunit beta-2 (Rattus norvegicus) (UniProt P62483); test: enhancers of rat Kvbeta2 NADPH turnover – biochemical, NADPH fluorescence, primary screen (AID 623;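 active = NADPH fluorescence slope more negative than the mean of all samples by about 3 SD, 99.7% confidence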;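 also: fluorescence intensity change per second fitted from 20 to 320 s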); settings: Recombinant KvBeta, NADPH fluorescence decrease slope, 10 min; at 10 µM; stronger effect = lower value
[6] = target: Alpha-2C adrenergic receptor (Homo sapiens) (UniProt P18825); test: compounds altering alpha2C-coupled GIRK flux – cell-based, HEK293 alpha2C/GIRK1/2, thallium flux, primary screen (AID 624;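 active = fluorescence slope after compound addition differing from the mean of all screened samples at 99.7% confidence, in either direction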;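 also: slope of fluorescence ratio to pre-addition baseline per second over 15 to 24 s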); settings: thallium flux BTC fluorescence, at 10 µM, actives lie on both sides
[7] = blockers of RIG-like receptor reporter activation – cell-based, Sendai virus stimulus, luciferase, 10K MLSCN set, TLR/RLR signaling modifier project, primary screen (AID 602276;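 active = inhibition at or above 50% at 10 µM; inactive = inhibition below 50%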;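 also: firefly luciferase from ISG56 promoter only with Renilla not read in this screen; 0% = Sendai virus plus DMSO and 100% = medium plus DMSO without virus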); settings: HEK293 RL24 IRF3 luciferase reporter, at 10 µM, stronger effect = higher value
[8] = TLR3 IRF3 reporter activation blockers – cell-based, poly I:C stimulus, luciferase, 10K MLSCN set, primary screen (AID 602277;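 active = inhibition of the reporter signal at or above 50%; inactive = inhibition below 50%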); settings: HEK293-TLR3 RL24 IRF3 luciferase reporter, at 10 µM, stronger effect = higher value

Alpha-2C adrenergic receptor (Homo sapiens), sequence (P18825 whole entry, looked up): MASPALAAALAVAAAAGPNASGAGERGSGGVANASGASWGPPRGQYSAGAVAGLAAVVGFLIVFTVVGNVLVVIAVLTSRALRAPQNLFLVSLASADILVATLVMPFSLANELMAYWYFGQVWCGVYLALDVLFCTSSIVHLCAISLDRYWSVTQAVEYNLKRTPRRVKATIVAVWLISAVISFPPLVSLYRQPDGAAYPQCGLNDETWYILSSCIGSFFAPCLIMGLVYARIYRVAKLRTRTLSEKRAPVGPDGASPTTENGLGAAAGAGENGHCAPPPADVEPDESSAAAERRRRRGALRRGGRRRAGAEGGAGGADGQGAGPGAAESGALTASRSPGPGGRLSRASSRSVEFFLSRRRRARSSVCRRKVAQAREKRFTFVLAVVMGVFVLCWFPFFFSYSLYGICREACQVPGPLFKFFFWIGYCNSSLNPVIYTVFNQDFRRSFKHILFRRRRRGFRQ
Voltage-gated potassium channel subunit beta-2 (Rattus norvegicus), sequence (P62483 whole entry, looked up): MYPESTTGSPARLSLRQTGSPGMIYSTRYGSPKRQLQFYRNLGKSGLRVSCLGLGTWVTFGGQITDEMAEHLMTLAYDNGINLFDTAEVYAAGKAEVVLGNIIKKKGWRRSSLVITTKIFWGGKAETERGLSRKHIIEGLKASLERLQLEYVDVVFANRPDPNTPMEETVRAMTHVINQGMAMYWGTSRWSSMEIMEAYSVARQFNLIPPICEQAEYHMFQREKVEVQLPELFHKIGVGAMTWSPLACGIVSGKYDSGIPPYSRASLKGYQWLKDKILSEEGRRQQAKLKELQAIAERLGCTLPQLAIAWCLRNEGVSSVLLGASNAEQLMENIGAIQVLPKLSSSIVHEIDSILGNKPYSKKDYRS

| Structure (SMILES) | cell count [1] | inhibition [1] | inhibition of aggregation [2] | nuclei count [2] | inhibition [3] | nuclei count [3] | fluorescence slope [4] | NADPH fluorescence slope [5] | slope [6] | inhibition [7] | inhibition [8] |
| --- | --- | --- | --- | --- | --- | --- | --- | --- | --- | --- | --- |
| Cn1cc(Br)c(C(=O)NC2CCCCC2)n1 | 483 | -5.1% (inactive) | -0.3% (inactive) | 105% | -145% (inactive) | 238% | -0.408 (inactive) | 1.7e-05 (inactive) | 0.00924 (inactive) | 7.35% (inactive) | 5.88% (inactive) |
| Cc1[nH]nc2c1C(c1ccc(F)cc1)C1=C(CC(C)(C)CC1=O)N2 (configuration not stated) | 561 | -30.6% (inactive) | 4.4% (inactive) | 98.7% | -52.8% (inactive) | 102% | -0.451 (inactive) | -8.1e-06 (inactive) | 0.00591 (inactive) | 10.5% (inactive) | 32.3% (inactive) |
| CC1=C(C(=O)OCC(C)C)C(c2cc3c(cc2Br)OCO3)NC(=O)N1C (configuration not stated) | 425 | -3.6% (inactive) | -13.3% (inactive) | 98.5% | -103% (inactive) | 118% | -0.44 (inactive) | -3.6e-05 (inactive) | 0.00323 (inactive) | 11.4% (inactive) | 34.6% (inactive) |
| CCOc1ccc(C2CC(=O)NC3=C2C(=O)CCC3)cc1Cl (configuration not stated) | 481 | 10% (inactive) | 5.5% (inactive) | 106% | -1.1% (inactive) | 110% | -0.407 (inactive) | -3.2e-05 (inactive) | 0.00268 (inactive) | 5.45% (inactive) | 13.2% (inactive) |
| O=C(CSc1ncnc2c1cnn2Cc1ccccc1)Nc1ccc2c(c1)OCCO2 | 308 | 0.9% (inactive) | 27.1% (inactive) | 94.9% | 11.1% (inactive) | 94.2% | -0.36 (inactive) | -0.00015 (inactive) | 0.00683 (inactive) | 6.25% (inactive) | 17.7% (inactive) |
| CC(C)CNS(=O)(=O)c1ccc(OCC(=O)Nc2ccc3c(c2)OCO3)c(Cl)c1 | 463 | -12.1% (inactive) | -1.9% (inactive) | 81.6% | -0.6% (inactive) | 85.5% | -0.377 (inactive) | -2e-05 (inactive) | 0.00353 (inactive) | 6.42% (inactive) | 19.3% (inactive) |
| COC(=O)c1cc(OC)c(OC)cc1NC(=O)c1ccc(Br)o1 | 296 | -7.2% (inactive) | -7.5% (inactive) | 95.4% | -91.3% (inactive) | 103% | -0.312 (inactive) | -4.6e-05 (inactive) | 0.00764 (inactive) | 2.63% (inactive) | -5.12% (inactive) |
| CCN(CC)C(=O)CSc1nnc(-c2cc(OC)cc(OC)c2)o1 | 733 | 0.6% (inactive) | 10.3% (inactive) | 100% | 19.1% (inactive) | 109% | -0.413 (inactive) | -4.5e-05 (inactive) | 0.00522 (inactive) | 8.18% (inactive) | 2.13% (inactive) |
| Nn1c(Cc2ccccc2F)nnc1SCC(=O)N1CC(=O)Nc2ccccc21 | 324 | 20.7% (inactive) | 11.9% (inactive) | 107% | -11.5% (inactive) | 105% | -0.39 (inactive) | 6.9e-08 (inactive) | 0.00403 (inactive) | 11.5% (inactive) | 36.8% (inactive) |
| O=C(CN(C1CCCCC1)S(=O)(=O)c1ccccc1)NCc1cccnc1 | 671 | 2% (inactive) | -28.8% (inactive) | 110% | -75.7% (inactive) | 119% | -0.308 (inactive) | -3e-05 (inactive) | 0.00649 (inactive) | 5.99% (inactive) | 13.7% (inactive) |
| Cc1ccc(NC(=O)C2CCCN(S(=O)(=O)c3cnc[nH]3)C2)c(Br)c1 (configuration not stated) | 601 | 10.1% (inactive) | -33.6% (inactive) | 82.3% | 12.8% (inactive) | 108% | -0.543 (inactive) | -6.4e-05 (inactive) | 0.00566 (inactive) | 3.4% (inactive) | -7.13% (inactive) |
| CCOC(=O)N1CCC(Nc2nc3ccccc3n3cnnc23)CC1 | 501 | -6.9% (inactive) | -21.2% (inactive) | 59.5% | -35.1% (inactive) | 117% | -0.581 (inactive) | -8.8e-06 (inactive) | 0.00645 (inactive) | 7.19% (inactive) | 18.1% (inactive) |
| Cc1ccc(-c2nc(CS(=O)CC(=O)NCCN(CC(C)C)CC(C)C)c(C)o2)cc1 (configuration not stated) | 716 | -7.2% (inactive) | 21.6% (inactive) | 134% | -18% (inactive) | 112% | -0.538 (inactive) | -2.2e-05 (inactive) | 0.00425 (inactive) | 21.1% (inactive) | 30.9% (inactive) |
| COc1ccc(C)cc1S(=O)(=O)N(CC(=O)O)c1ccccc1 | 343 | 8.1% (inactive) | -8% (inactive) | 91.3% | -90.2% (inactive) | 144% | -0.454 (inactive) | 7.5e-06 (inactive) | 0.00642 (inactive) | 34.7% (inactive) | 21% (inactive) |
| CC1C=CC(C)C(C(=O)O)C1C(=O)O (configuration not stated) | 543 | -4.4% (inactive) | 13% (inactive) | 46.5% | -15.8% (inactive) | 96% | -0.476 (inactive) | -5.7e-05 (inactive) | 0.00278 (inactive) | 7.99% (inactive) | 41.3% (inactive) |
| CC(C)[C@H](NC(=O)OC(C)(C)C)c1nnc(SCC(=O)Nc2ccc(Br)cc2)o1 | 402 | -6.7% (inactive) | 6.5% (inactive) | 107% | -13.2% (inactive) | 130% | -0.457 (inactive) | 2.2e-05 (inactive) | 0.00396 (inactive) | 2.98% (inactive) | 28.3% (inactive) |
| O=C(Nc1ccc(N2CCN(Cc3ccccc3Cl)CC2)cc1)c1cccnc1 | 630 | -4.2% (inactive) | 15.2% (inactive) | 65.6% | -27% (inactive) | 102% | -0.478 (inactive) | 1.4e-05 (inactive) | 0.00649 (inactive) | -23.5% (inactive) | -14.5% (inactive) |
| Cc1cc2n(n1)C(c1ccccc1)Nc1ccccc1-2 (configuration not stated) | 410 | -1.3% (inactive) | -2.5% (inactive) | 101% | -13.2% (inactive) | 119% | -0.512 (inactive) | -3.7e-05 (inactive) | 0.00459 (inactive) | -11.9% (inactive) | -26.7% (inactive) |
| Cc1onc(-c2ccccc2Cl)c1C(=O)Nc1cccnc1 | 286 | -2.3% (inactive) | 1.8% (inactive) | 106% | -78.5% (inactive) | 148% | -0.452 (inactive) | 2.6e-05 (inactive) | 0.00566 (inactive) | 0.844% (inactive) | 32.2% (inactive) |
| CC(=O)Nc1cc(N2C(=O)CCC2=O)ccc1Cl | 498 | 3.5% (inactive) | 12.7% (inactive) | 98.5% | 10.7% (inactive) | 110% | -0.509 (inactive) | 2.5e-05 (inactive) | 0.00539 (inactive) | 23% (inactive) | 20.8% (inactive) |
| N#Cc1ccccc1NC(=O)CSc1nnc(-c2ccccc2)n1-c1ccccc1 | 556 | -25.3% (inactive) | -20.9% (inactive) | 99.9% | -1.6% (inactive) | 83.7% | -0.603 (inactive) | -1.9e-05 (inactive) | 0.00673 (inactive) | 1.9% (inactive) | 24.8% (inactive) |
| CCn1c(C(=O)N2CCC(C(=O)NCc3ccc4c(c3)OCO4)CC2)cc2sccc21 | 505 | -0.9% (inactive) | -30.3% (inactive) | 75.4% | -65.2% (inactive) | 120% | -0.508 (inactive) | -5.3e-05 (inactive) | 0.00644 (inactive) | 14.9% (inactive) | -2.44% (inactive) |
| Cc1nnc(N2C(=O)C(O)=C(C(=O)c3ccco3)C2c2ccc(F)cc2)s1 (configuration not stated) | 881 | 4.6% (inactive) | -4.4% (inactive) | 122% | 2.7% (inactive) | 123% | -0.601 (inactive) | -4.6e-05 (inactive) | 0.00826 (inactive) | 12.3% (inactive) | 19.7% (inactive) |
| Cc1nnc(NC(=O)CSc2cn(CCNC(=O)c3ccccc3)c3ccccc23)s1 | 651 | -9.6% (inactive) | 28.2% (inactive) | 70.8% | -12.7% (inactive) | 106% | -0.452 (inactive) | 5.8e-06 (inactive) | 0.00437 (inactive) | -1.29% (inactive) | -44.3% (inactive) |
| COc1cc(OC)cc(-c2nnc(SCC(=O)Nc3cc(C)on3)o2)c1 | 230 | 0.6% (inactive) | 32.6% (inactive) | 77.5% | -264% (inactive) | 111% | -0.347 (inactive) | -2.3e-05 (inactive) | 0.00422 (inactive) | 7.23% (inactive) | 31.7% (inactive) |
| COc1ccc(Cn2c(-c3ccco3)nc3oc4ccccc4c(=O)c3c2=O)cc1 | 492 | -7.6% (inactive) | -68.5% (inactive) | 90.1% | -22% (inactive) | 115% | -0.491 (inactive) | -2.1e-05 (inactive) | 0.00596 (inactive) | -1.06% (inactive) | -24.4% (inactive) |
| CC(C)N(C(=O)CSc1nnc(NC(=O)C2CCC2)s1)C(C)C | 599 | -0.6% (inactive) | -7.3% (inactive) | 86.3% | -108% (inactive) | 110% | -0.466 (inactive) | 2.4e-05 (inactive) | 0.00479 (inactive) | 17.8% (inactive) | 25.1% (inactive) |

Reference: PubChem BioAssay
